# Bioassay records (PubChem BioAssay)
# DT40 TDP1 no CPT: qHTS for Inhibitors of human tyrosyl-DNA phosphodiesterase 1 (TDP1): qHTS in cells in absence of CPT; DT40 Tdp1-/- hTDP1 cells, no CPT, ATP luminescence, 48 h; Potency, µM (highest dose often 46.2 µM), without a hit: top-dose activity change, negative = growth inhibition, hits mostly inhibitors; hit rate 15% among 420,000; AID 686978, 2013; note: potency is the fitted concentration of half-maximal effect; nearly all actives have a fitted effect of over 55% in size
#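 Compound effects on proliferation are scored in DT40 Tdp1-/-;hTDP1 cells in the absence of CPT. ATP levels (CellTiter-Glo luminescence) are recorded after a ≥48 hr, 37 °C incubation.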
# RORgamma inh: inhibitors of mouse ROR gamma transcriptional activity. Drosophila S2 Gal4-RORgamma UAS-luciferase reporter, 20 h. Potency, µM (top dose mostly 53.6 µM), for the others: at the top dose activity change, negative = inhibition, usual class: inhibitors. hit rate 5.4% among 310,000. P51450; note: potency is the fitted concentration of half-maximal effect; nearly all actives have a fitted effect of over 60% in size
# Target sequence (P51450 whole entry, looked up, the tested form may be a part): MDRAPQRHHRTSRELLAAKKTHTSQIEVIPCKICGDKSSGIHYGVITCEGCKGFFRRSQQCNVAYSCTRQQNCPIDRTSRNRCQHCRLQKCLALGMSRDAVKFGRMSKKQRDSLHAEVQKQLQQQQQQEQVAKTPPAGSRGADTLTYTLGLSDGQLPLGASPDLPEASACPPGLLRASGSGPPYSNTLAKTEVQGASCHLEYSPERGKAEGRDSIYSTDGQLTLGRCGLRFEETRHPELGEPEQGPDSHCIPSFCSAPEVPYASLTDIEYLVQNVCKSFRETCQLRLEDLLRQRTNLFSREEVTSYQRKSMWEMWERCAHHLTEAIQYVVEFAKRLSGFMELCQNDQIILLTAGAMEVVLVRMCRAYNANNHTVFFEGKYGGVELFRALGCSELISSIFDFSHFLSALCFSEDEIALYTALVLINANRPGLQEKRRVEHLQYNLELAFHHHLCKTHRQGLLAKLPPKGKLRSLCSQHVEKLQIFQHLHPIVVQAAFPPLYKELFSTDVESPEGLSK
#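 A Gal4/UAS one-hybrid system in insect cells: metallothionein-promoter Gal4–ROR gamma fusion plus Photinus luciferase reporter. Copper sulfate 700 uM final, 20 hr ambient incubation, luminescent detection after 10 min with reagent.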
# DT40 TDP1 CPT: DT40-hTDP1 cell growth loss with CPT; chicken DT40 Tdp1-/-;hTDP1 cells + 20 nM CPT, ATP luminescence, 48 h; Potency, µM (doses to about 46.2 µM), inactives show at the top dose activity change, negative = growth inhibition, actives largely listed as inhibitors; hit rate 12% among 420,000; AID 686979; note: potency is the fitted concentration of half-maximal effect; nearly all actives have a fitted effect of over 55% in size
#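 Chicken DT40 Tdp1-/- cells complemented with human TDP1, 400 cells/well, exposed to compounds plus 20 nM camptothecin for at least 48 h at 37 C; viability read as ATP content by CellTiter-Glo luminescence.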
# ELG1 DNA repair: ELG1-dependent DNA repair inhibition; HEK293T ELG1-luciferase reporter, luminescence, 16 h; DNA damage induced by 5-fluorouridine; Potency, µM (titrated, usually from 46.1 µM), without a hit: at the top dose activity change, negative = inhibition, hits mostly inhibitors; hit rate 2.3% among 330,000; AID 504467; note: potency is the fitted concentration of half-maximal effect; nearly all actives have a fitted effect of over 55% in size
#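 HEK293T cells expressing luciferase-tagged ELG1 (2,000/well) received 5-Fluorouridine plus compound or DMSO for 16 hr at 37 °C. Luciferase was read by ONE-Glo luminescence after 30 min at room temperature.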
# IL1B secr inh: inflammasome signaling inhibition, IL-1 beta readout | activity change, % at 57.5 µM | THP-1 LPS/ATP IL-1B secretion, AlphaLISA, 16 h; stronger effect = lower value | hit rate 4.7% among 360,000; in the data active = activity change below about -50%; inconclusive = mostly about -30% to -49%
#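 Secreted IL-1B measured by AlphaLISA bead assay after 16 h compound exposure of THP-1 cells; compounds (final up to 57.5 uM) added 1 h before LPS (250 ng/mL) and ATP (1.25 mM) stimulation; lower signal means less secretion.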
# Gal4-VP16 FLuc: Gal4-VP16 reporter inhibition counter-screen. Drosophila S2 Gal4-VP16 UAS-luciferase, luminescence, 20 h. Potency, µM (highest dose often 53.6 µM), without a hit: at the top dose activity, negative = inhibition, actives largely listed as inhibitors. hit rate 3.5% among 310,000;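 note: Gal4-VP16 expression switched on by copper sulfate through the metallothionein promoter; potency is the fitted concentration of half-maximal effect; nearly all actives have a fitted effect of over 50% in size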
# * = called active by the depositor; u = inconclusive; x = not tested or not shown; [ ] = another dose, or the depositor's remark. Sampled rows, rich in hits. Any-hit rate of the full collection: about 21%. Unless noted, calls come from the whole dose curve; as a rule, active = well fitted curve in the direction sought with a large enough effect; inconclusive = small, poorly fitted or top-dose-only effect, or another doubt; inactive = no such curve, though single readings can be large; an effect the other way counts as inactive or inconclusive. % is set by controls: 0 for no effect and ±100 for the full control effect.
SMILES,DT40 TDP1 no CPT,RORgamma inh,DT40 TDP1 CPT,ELG1 DNA repair,IL1B secr inh,Gal4-VP16 FLuc
CN(c1ccccc1)c1ncccn1,-16%,x,-9%,x,13,x
COc1cc2c(cc1OC)-c1cc(NC3CCCC3)nc(=O)n1CC2,u,u,-28%,u,1,2%
CCCCOCC(O)Cn1c(C)nc2ccccc21 (stereo unspecified),u,-17%[10 µM],-6%,u,-3,3%
O=S1(=O)N=C(N/N=C/c2ccccn2)c2ccccc21,u,u,u,3%,108,u
C=CCOn1c(C)c(C(C)=O)c2c3nonc3ccc21,u,0%,u,10µM*,-19,0%
CCOc1ccc(CNC(=O)c2ccc(NC(=O)N3CCCCc4ccccc43)cc2)cc1OC,3%,x,-21%,x,x,x
NC(=S)N/N=C/c1c(O)c(Br)cc2oc3c(c12)CCCC3,5.2µM*,7.9µM*,5.2µM*,21µM*,21,u
Cc1ccccc1Nc1sc(C(=O)c2ccc(F)cc2)c(N)c1C(=O)NCCc1ccccc1,18µM*,x,u,x,x,x
CCCCN1C(=N)N([C@@H](C)CN2CCC[C@H]2CN2C(N)=NC[C@@H]2Cc2ccccc2)C[C@H]1[C@H](C)CC,u,x,u,10%,-17,x
CCn1c(SCc2ccccc2)nnc1-c1cccnc1,0%,2%,26%,u,-2,2%
O=C(Nc1ccc(CN2CCOCC2)cc1)c1cc(Br)ccc1Cl,u,1%,-28%,0%,-51*,8%
O=C(NCC1CCN(Cc2ccccc2F)CC1)C1CCCN(c2ncnc3c2nc2n3CCCCC2)C1 (stereo unspecified),-7%,1%,u,7.3µM*,u,-26%
Cc1cc(NC(=O)c2noc3c2CCCCC3)nn1Cc1ccc(Cl)cc1,-29%,17%,-29%,1%,6,-12%
O=C(Cc1c(F)cccc1Cl)Nc1ccccc1N1CCCCC1,u,13%,16µM*,-14%,15,4%
C/C(CC(=O)Nc1ccccn1)=N\NC(=O)c1ccc([N+](=O)[O-])cc1Cl,4%,-35%,1%,-3%,-1,-23%
COc1ccc(C2=NS(=O)(=O)N(C)C(C(=O)NC3CCCCC3)=C2)cc1OC,18µM*,43%,9.2µM*,u,2,0%
COc1ccccc1C(=O)O/N=C(\N)c1ccccn1,-39%,3.2µM*,-2%,u,-3,u
O=C(NC(=S)Nc1c(Cl)ccc2nsnc12)c1ccccc1F,-7%,1.4µM*,-13%,16%,-20,-12%
Cc1ccc(NC(=O)CN(C)C(=O)c2ccccc2Sc2ccccc2C#N)cc1,15µM*,x,u,-17%,-20,x
Cc1cc(NC(=O)CSc2nc(C3CCCCC3)nc3ccccc23)no1,u,9%,u,u,-29,18%[0.365 µM]
Cc1ccc(S(=O)(=O)c2nc(-c3cccs3)oc2N2CCC(C)CC2)cc1,10µM*,x,23µM*,x,x,x
CC(C)C[C@@H](CN1CCC[C@H]1CN1C(=O)C(=O)NC[C@@H]1Cc1ccccc1)N1C[C@H](Cc2ccc(O)cc2)N(CC2CCCCCC2)C(=O)C1=O,23µM*,x,23µM*,x,-76*,x
O=C(CS(=O)(=O)c1cccc2nsnc12)NCc1ccccc1Cl,u,x,-30%,x,x,x
CC(=O)c1ccc(N2CCN(C(=O)c3cc(-c4ccc5c(c4)OCO5)nc4ccccc34)CC2)cc1,23µM*,33%,u,u,-2,-3%
COc1ccc(-c2cc(C(=O)N3CCN(c4ncccn4)CC3)c3ccccc3n2)cc1,u,x,u,16µM*,-16,x
SMILES,DT40 TDP1 no CPT,RORgamma inh,DT40 TDP1 CPT,ELG1 DNA repair,IL1B secr inh,Gal4-VP16 FLuc
Nc1nc(=S)ss1,7.3µM*,x,16µM*,x,-98*,x
Cc1cccc(N2CCN(S(=O)(=O)c3ccc(-c4ccc(=O)[nH]n4)o3)CC2)c1C,-22%,-39%,u,9%,6,u
Cc1ccc(C)c(N2CCN(C(=O)CCC(=O)Nc3ccc4nc(N5CCCCC5)cc(C)c4c3)CC2)c1,12µM*,x,12µM*,x,x,x
O=c1nc(N/N=C/c2ccccn2)cn[nH]1,5.2µM*,u,5.2µM*,u,160,26%
CC(C)=NOCc1ccc(-c2cc(-c3ccccc3)no2)cc1,x,-12%[10 µM],x,x,x,5%[10 µM]
CC(C)c1ccc(NC(=O)C(c2ccc3c(c2)OCO3)N2CCN(C(=O)c3ccco3)CC2)cc1 (stereo unspecified),u,-29%,u,-2%,-24,3%
Cc1ccc(SC[C@H](C)CN2CC[C@H](C)CCC2=O)cc1,18µM*,2%,13µM*,0%,22,4%
CCC(C)c1ccc(NC(=S)Nc2ccc(OC)c(OC)c2)cc1 (stereo unspecified),u,u,u,-16%,-13,3%
O=C(c1ccc(CSc2nc3ccncc3[nH]2)cc1)N1CCCCCC1,u,3%,u,u,48,u
COc1ccc(-n2c(SCCNCCO)nc3sc4c(c3c2=O)CCCC4)cc1,u,1%,u,-10%,-75*,-4%
O=C(COC(=O)/C=C/c1ccc2ccccc2n1)NNC(=O)c1ccccc1,26µM*,x,u,x,u,x
CC1=C(C(=O)OCCc2ccccc2)C(c2ccsc2)NC(=O)N1C (stereo unspecified),-26%,-1%,u,-19%,5,-5%
S=C(Nc1ccccc1)N1CCCCC1,-4%,11µM*,6%,-1%,1,-17%
CCOC(=O)C1CCN(Cc2ccc(OC)c(C)c2OC)CC1,u,-17%,-27%,-12%,-3,4%
Cc1cccc(N2CCN(C(=O)c3cc4c(=O)n(C)c5ccccc5c4s3)CC2C)c1 (stereo unspecified),2.3µM*,x,u,x,x,x
CC(=O)c1ccc(OCCCC(=O)Nc2cc(S(=O)(=O)N3CCCCC3)ccc2C)cc1,23µM*,x,u,-17%,6,x
Cc1ccccc1NC(=O)c1cc(-c2ccco2)nc2ccccc12,u,x,-5%,x,x,x
